Compounds without any hit were thinned out: in the full panel of roughly 83,000, 20% have a hit.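 Results are percent growth after 48 hours of single-concentration exposure. 100 means growth as in untreated cells, lower positive values show inhibition; negative values down to -100 show cell death.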 Values without a mark were called inactive. The source made the active and inactive calls. How the source made its calls: active means growth percent below 10; inactive means the rest.
How the values were obtained:
Test in all cases: NCI-60 one-dose screen, 48 h (100 = growth as untreated, 0 = no growth, -100 = all killed)
Settings in all cases: 10 µM unless noted
[1] = test system: T-47D breast
[2] = test system: BT-549 breast
[3] = test system: MDA-MB-435 melanoma
[4] = test system: SW-620 colon
[5] = test system: MCF7 breast
[6] = test system: HCT-116 colon
[7] = test system: HCC-2998 colon
[8] = test system: KM12 colon

Row | Compound | growth [1] | growth [2] | growth [3] | growth [4] | growth [5] | growth [6] | growth [7] | growth [8]
1 | O=C(CSc1nnc(-c2cc3c([nH]c4ccccc43)c(-c3cccc(O)c3)n2)n1-c1ccccc1)c1ccccc1 | 53% | 56% | -33.3% (active) | 50% | 13.7% | 29.7% | 96% | 60.1%
2 | Cc1ccc(-c2cc(-c3nnc(SCC(=O)c4ccccc4)o3)c3ccccc3n2)cc1 | 93% | 93.4% | 93.5% | 101% | 91.2% | 99% | 99.6% | 94.1%
3 | COc1ccc(-c2nn(-c3ccc(NC(=O)Nc4cc(C(F)(F)F)cc(C(F)(F)F)c4)cc3)cc2-c2ccncc2)cc1Cl | 25.3% | 17.5% | 8.04% (active) | 19.5% | 15.5% | 2.45% (active) | 12.3% | 7.63% (active)
4 | Cc1cc2c(cc1C)N(C(=O)CCl)CCN2C(=O)CCl | -34.5% (active) | -28.3% (active) | -26.9% (active) | -78.2% (active) | -47.6% (active) | -34% (active) | -97.9% (active) | -85.2% (active)
5 | CC1CCC(C(C)C)C(NN)C1 (stereo not drawn) | 80.2% | 105% | 110% | 104% | 100% | 106% | 97.9% | 105%
6 | Cc1nccc2c3ccc(OCc4cn(-c5ccc(Br)cc5)nn4)cc3n(CCCc3ccccc3)c12 | 104% | 53.5% | 18.7% | 2.21% (active) | 12.5% | 30.6% | 35.6% | 8.07% (active)
7 | O=C(Nc1cccc([N+](=O)[O-])c1)c1ccc2ccccc2c1O | 35.8% | 80% | 49.7% | 74% | 77% | 59.4% | 67% | 79.1%
8 | C=C1C(=O)O[C@H]2[C@H]1CC/C(CNC(=O)/C1=C/CC[C@@]3(C)O[C@H]3[C@H]3OC(=O)C(=C)[C@@H]3CC1)=C\CC[C@@]1(C)O[C@@H]21 | 69.8% | 101% | 96.4% | 77.4% | 75% | 82.5% | 105% | 102%
9 | O=C(Nc1ccc(-n2ccc3c(NC(=O)c4ccccc4)ncnc32)cc1)c1cccc(C(F)(F)F)c1 | 57.8% | 51.9% | 38.3% | 29.1% | 36.4% | 22.3% | 59.8% | 30%
10 | COc1ccc(-c2nn(-c3ccc(NC(=O)c4cc(C(F)(F)F)cc(C(F)(F)F)c4)cc3)cc2-c2ccncc2)cc1Cl | 52.9% | 71% | 67.4% | 72.1% | 66.9% | 42.7% | 77.5% | 53.2%
11 | COC(=O)c1oc2c(C(C)=O)c(OCCN3CCCCC3)ccc2c1C | 129% | 130% | 80.8% | 103% | 105% | 89.7% | 113% | 102%
12 | CCn1cc(/C=C2\Oc3cc(OCC#N)ccc3C2=O)c2cc(OC)ccc21 | 48.4% | 52.6% | -20.7% (active) | 28% | 20.6% | 12.4% | 55.6% | 23.6%
13 | O=[N+]([O-])c1ccccc1NC1c2ccccc2Oc2ccccc21 | 76.5% | 54.8% | -47.7% (active) | 19.8% | 57.1% | 30.3% | 66% | 26.3%
14 | CC(C)(C)OC(=O)N1CC(Cn2cc(C(F)(F)F)c3c(Cl)ncnc32)C1 | 42.6% | -91.1% (active) | -83.4% (active) | -37.6% (active) | -32.7% (active) | -84.5% (active) | -89.2% (active) | -50.4% (active)
15 | COc1ccc(C2CC(c3cc(Cl)c(C)cc3OC)=NN2c2ccc(S(N)(=O)=O)cc2)cc1OC (stereo not drawn) | 77% | 83.2% | 95.8% | 93.6% | 80.4% | 56.7% | 99.9% | 91.8%
16 | COc1ccc(-c2nnc(NC(=O)CN3CCN(c4cc5c(cc4F)c(=O)c(C(=O)O)cn5C4CC4)CC3)s2)cc1OC | 101% | 105% | 103% | 105% | 106% | 103% | 99.6% | 98.2%

Row | Compound | growth [1] | growth [2] | growth [3] | growth [4] | growth [5] | growth [6] | growth [7] | growth [8]
17 | COc1ccc(-c2nn(-c3ccc(NC(=O)Nc4ccc(Cl)c(C(F)(F)F)c4)cc3)cc2-c2ccncc2)cc1Cl | 24.7% | 0.583% (active) | -16.6% (active) | 3.24% (active) | 7.96% (active) | -7.68% (active) | 11.3% | 0.474% (active)
18 | C=CC(=O)Nc1cccc(Nc2nc(Nc3ccc(OCCOC(F)F)cc3)ncc2F)c1 | 32.8% | 24.5% | 9.37% (active) | 19% | 23.9% | 36% | 35.8% | 37.4%
19 | O=C(Nc1cccc(-n2ccc3c(NC(=O)c4ccccc4)ncnc32)c1)Nc1ccc(Cl)c(C(F)(F)F)c1 | 21.6% | 45.9% | -7.53% (active) | 41.3% | 20% | 17% | 40.8% | 12.5%
20 | COC1=C(OC)C(=O)C=CC1=O | 99.5% | 94.4% | 116% | 77.8% | 94.3% | 64.4% | 125% | 104%
21 | Nc1n[nH]c2cccc(C#Cc3cccc(NC(=O)c4cccc(C(F)(F)F)c4)c3)c12 | 25.3% | 46.2% | 30.1% | 46.1% | 39.9% | 9.05% (active) | 26.2% | 38.5%
22 | O=C1OC(c2ccc(-c3ccccc3)cc2)=C/C1=C/C=C/c1ccccc1 | 101% | 111% | 106% | 97% | 87.9% | 88% | 106% | 103%
23 | COc1cc(NC(C)CCCN2C(=O)c3ccccc3C2=O)c2nc(C)ccc2c1OC (stereo not drawn) | 95.1% | 103% | 111% | 97.3% | 90.6% | 85.4% | 95.4% | 107%
24 | CCCCC(=O)Nc1nc2ccc(SCCC)cc2s1 | 48% | 40.6% | 4.42% (active) | 34.6% | 35% | 31.1% | 77.1% | 34.1%
25 | NC(=S)NNC1CCCCC1 | 80% | 88.4% | 106% | 99.7% | 88.8% | 91.8% | 100% | 99.9%
26 | CN(C)CCS(=O)(=O)Nc1cc(-c2ccc3ncnc(Nc4ccc(F)c(Cl)c4)c3c2)cnc1Cl | -27% (active) | -17.9% (active) | -47.6% (active) | -22.7% (active) | 8.88% (active) | -21.5% (active) | -83.7% (active) | -56.3% (active)
27 | CS(=O)(=O)Nc1cccc(-c2ccc3ncnc(Nc4ccc(F)c(Cl)c4)c3c2)c1 | -21.7% (active) | 35.4% | 38.7% | 7.1% (active) | 15.3% | 16.1% | 20.2% | 21.6%
28 | O=C(Nc1ccc(-n2cc(-c3ccncc3)c(-c3ccc(O)c(Cl)c3)n2)cc1)c1ccc(Cl)c(C(F)(F)F)c1 | 39.8% | 14.9% | 16% | 26.7% | 20.9% | 9.26% (active) | 25.9% | 15%
29 | O=C(COc1ccc(Cl)cc1Cl)N1N=C(c2ccc(Cl)cc2Cl)CC1(O)c1cc(F)c(Cl)cc1Cl (stereo not drawn) | 98.8% | 111% | 107% | 116% | 95.6% | 95% | 124% | 117%
30 | COc1ccc(-c2coc3c(CO)c(O)ccc3c2=O)cc1 | 61.8% | 14.2% | 60.2% | 83.5% | 40.8% | 19.3% | 29.6% | 60.4%
31 | O=C(O)c1ccc(-c2nn(-c3ccc(C(=O)O)cc3)cc2/C=N/Nc2c(F)c(F)cc(F)c2F)cc1 | 95% | 120% | 107% | 110% | 95.7% | 100% | 100% | 100%

— PubChem BioAssay (NCI)
